Experiment [1] is described as follows: cAMP Responsive Elements (CRE) small molecule antagonists, cell-based qHTS assay: qHTS cell viability counter screen (AID 2060913). Further: nearly all actives have a fitted effect of over 40% in size. The method, boiled down:
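HEK293T CRE-bla, 2,000 cells/well, 18 h preincubation; cpd in DMSO + NKH477 0.25 uM final, 3 h 37 C/5% CO2; LiveBLAzer 2 h RT, then CellTiter-Glo 30 min RT, luminescence.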

A short description of experiment [2]: cAMP Responsive Elements (CRE) small molecule agonists, cell-based qHTS assay: qHTS cell viability counter screen (AID 2060914). Further: nearly all actives have a fitted effect of over 50% in size. An outline of the steps: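 Luminescence read-out (CellTiter-Glo, 30 min RT) of ATP-based viability in CRE-bla HEK 293T cells, run in the same wells as the β-lactamase reporter assay after 3 h compound treatment at 37 °C.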
On the technique in general: In qHTS, concentration-response curves come from the screen itself.

60 compounds from PubChem BioAssay (Tox21) can be followed below.

Results filed as inconclusive are left out. Unmarked numbers belong to inactive results. Active and inactive are the calls of the source. The call rests on the fitted dose curve; in most records, active means well fitted cell-killing curve with a large enough effect in the repeat runs; inconclusive means weak or mixed curves, or effect the other way; inactive means flat fitted curve, though single readings scatter.
On the % scale 0 is the no-effect control and ±100 the full control effect.

For the compound `CC(C)(Oc1ccc(CCNC(=O)c2ccc(Cl)cc2)cc1)C(=O)O`, the Potency entry in experiment [1] and in experiment [2] was “inactive” in each case.

Take `CC1(C)CC(N=C=O)CC(C)(CN=C=O)C1` (stereo not given): the Potency result in experiment [1] and in experiment [2] was “inactive” in each case.

Turning to `O=C(O)c1cn(C2CC2)c2cc(Cl)c(F)cc2c1=O`, the Potency entry in experiment [1] and in experiment [2] was “inactive” each time.

For `O=C(c1ccc(O)cc1)c1ccc(Cl)cc1`, the Potency entry in experiment [1] and in experiment [2] was “inactive” each time.

As to `CCC(=O)Oc1ccc(/C(CC)=C(\CC)c2ccc(OC(=O)CC)cc2)cc1`, the Potency entry in experiment [1] and in experiment [2] was “inactive” throughout.

For the compound `O=C(C(=O)c1ccc(Br)cc1)c1ccc(Br)cc1`, the viability change, negative = cytotoxic in experiment [1] was -3.96% [at 18.9 µM]. For the same compound, the activity change, negative = cytotoxicity in experiment [2] is -3.4% [at 18.9 µM].

In the case of `CCC(CO)(CO)COCC(CC)(CO)CO`, the Potency entry in experiment [1] and in experiment [2] was “inactive” in each case.

On to `CCCCC/C(=C\c1ccccc1)CO`, for which the Potency entry in experiment [1] and in experiment [2] was “inactive” in each case.

Consider `C=C(C)C(=O)OCCCCCCCCCCCC`, for which the Potency result in experiment [1] and in experiment [2] was “inactive” throughout.

Regarding `CC(=O)Oc1cccc2c1C(=O)c1c(OC(C)=O)cc(C(=O)O)cc1C2=O`, the Potency entry in experiment [1] and in experiment [2] was “inactive” throughout.

For the compound `NCc1ccccc1`, the Potency entry in experiment [1] and in experiment [2] was “inactive” each time.

Consider `C[C@@H](C1=C(CCN(C)C)Cc2ccccc21)c1ccccn1`, for which the Potency result in experiment [1] and in experiment [2] was “inactive” each time.

With `C=CC(C)(C)C`, the Potency entry in experiment [1] and in experiment [2] was “inactive” in each case.

Regarding `CNC[C@H](O)c1ccc(O)c(O)c1`, the Potency result in experiment [1] and in experiment [2] was “inactive” in each case.

As for `CC1(C)C(=O)N(Br)C(=O)N1Br`, the Potency result in experiment [1] and in experiment [2] was “inactive” throughout.

For `COc1ccc2c(c1)c(CC(=O)OCC(=O)O)c(C)n2C(=O)c1ccc(Cl)cc1`, the Potency entry in experiment [1] and in experiment [2] was “inactive” throughout.

Take `COc1ccc(CCO)cc1`: the Potency entry in experiment [1] and in experiment [2] was “inactive” each time.

Consider `COc1ccc(O)cc1`, for which the Potency entry in experiment [1] and in experiment [2] was “inactive” throughout.

Take `Cc1cc(O)c(Cl)cc1C`: the Potency entry in experiment [1] and in experiment [2] was “inactive” in each case.

With `CC(=O)N1C[C@H](O)C[C@H]1C(=O)O`, the Potency result in experiment [1] and in experiment [2] was “inactive” in each case.

In the case of `CC(=O)OCCc1ccccc1`, the Potency result in experiment [1] and in experiment [2] was “inactive” throughout.

With `CCCCCCC(=O)c1ccccc1`, the Potency result in experiment [1] and in experiment [2] was “inactive” each time.

On to `CC(C)(N)C#N`, for which the Potency result in experiment [1] and in experiment [2] was “inactive” each time.

Consider `CN1CCc2cccc3c2[C@H]1Cc1ccc(O)c(O)c1-3`, for which the Potency entry in experiment [1] and in experiment [2] was “inactive” in each case.

For the compound `CCCCCCCCCCOS(=O)(=O)O`, the Potency entry in experiment [1] and in experiment [2] was “inactive” each time.

As for `CC1(C)OC(=O)Nc2ccc(Br)cc21`, the Potency result in experiment [1] and in experiment [2] was “inactive” in each case.

For `C=C(C)c1cccc(C(C)(C)N=C=O)c1`, the Potency entry in experiment [1] and in experiment [2] was “inactive” in each case.

With `CCCCCCCCCCC=O`, the Potency entry in experiment [1] and in experiment [2] was “inactive” in each case.

For the compound `CCC(COC(=O)CCS)(COC(=O)CCS)COC(=O)CCS`, the Potency entry in experiment [1] and in experiment [2] was “inactive” each time.

Turning to `O=C1CCCN1C1CCCCC1`, the Potency entry in experiment [1] and in experiment [2] was “inactive” each time.

On to `CC1(C)OC(=O)NC1=O`, for which the Potency entry in experiment [1] and in experiment [2] was “inactive” in each case.

For the compound `O=C(O)COCCN1CCN(C(c2ccccc2)c2ccc(Cl)cc2)CC1` (stereo not given), the Potency result in experiment [1] and in experiment [2] was “inactive” throughout.

Turning to `O=C(O)c1cn(C2CC2)c2cc(N3CCNCC3)c(F)cc2c1=O`, the Potency entry in experiment [1] and in experiment [2] was “inactive” each time.

Take `CC(C)(c1cc(Br)c(O)c(Br)c1)c1cc(Br)c(O)c(Br)c1`: the Potency entry in experiment [1] and in experiment [2] was “inactive” throughout.

Turning to `CC(=O)c1cc2ccccc2s1`, the Potency result in experiment [1] and in experiment [2] was “inactive” throughout.

For `CCCCCN(CCCOC)C(=O)C(CCC(=O)O)NC(=O)c1ccc(Cl)c(Cl)c1` (stereo not given), the Potency entry in experiment [1] and in experiment [2] was “inactive” throughout.

For `CC(C)OC(=O)C(O)(CC(=O)O)CC(=O)O`, the Potency entry in experiment [1] and in experiment [2] was “inactive” in each case.

Consider `Cc1ccc(-c2ncc(Cl)cc2-c2ccc(S(C)(=O)=O)cc2)cn1`, for which the Potency entry in experiment [1] and in experiment [2] was “inactive” in each case.

For `O=C1NC(=O)c2cc([N+](=O)[O-])ccc21`, the Potency result in experiment [1] and in experiment [2] was “inactive” each time.

Regarding `CN(C)CCC=C1c2ccccc2C=Cc2ccccc21`, the Potency entry in experiment [1] and in experiment [2] was “inactive” each time.

On to `CC(C)(C)NCC(O)COc1cccc2c1C[C@H](O)[C@H](O)C2` (stereo not given in full), for which the Potency result in experiment [1] and in experiment [2] was “inactive” in each case.

`CCCCCCCCC1CO1` (stereo not given): the Potency result in experiment [1] and in experiment [2] was “inactive” throughout.

With `CN1CCN(CCCN2c3ccccc3Sc3ccc(Cl)cc32)CC1`, the Potency result in experiment [1] and in experiment [2] was “inactive” in each case.

For `ClCCOCCOCCCl`, the Potency result in experiment [1] and in experiment [2] was “inactive” throughout.

As for `CCN(CC)CCNC(=O)COc1ccc(Cl)cc1`, the Potency result in experiment [1] and in experiment [2] was “inactive” each time.

Take `CC(C)OC(=O)c1ccccc1C(=O)OC(C)C`: the Potency result in experiment [1] and in experiment [2] was “inactive” throughout.

Turning to `CN(C)C(=O)NC1(c2ccccc2)CCN(CC[C@@]2(c3ccc(F)c(F)c3)CN(C(=O)c3ccccc3)CCO2)CC1`, the Potency result in experiment [1] and in experiment [2] was “inactive” in each case.

As to `COc1cc2nc(N(C)CCCNC(=O)C3CCCO3)nc(N)c2cc1OC` (stereo not given), the Potency result in experiment [1] and in experiment [2] was “inactive” each time.

For `C=CCOc1c(Br)cc(C(C)(C)c2cc(Br)c(OCC=C)c(Br)c2)cc1Br`, the Potency result in experiment [1] and in experiment [2] was “inactive” throughout.

For the compound `O=C1c2ccccc2C(=O)C1c1ccc2ccccc2n1`, the Potency entry in experiment [1] and in experiment [2] was “inactive” each time.

For `CCOc1nc(F)cc2nc(S(=O)(=O)Nc3c(Cl)cccc3C(=O)OC)nn12`, the Potency entry in experiment [1] and in experiment [2] was “inactive” in each case.

As to `C[C@@H](CN1CC(=O)NC(=O)C1)N1CC(=O)NC(=O)C1`, the Potency entry in experiment [1] and in experiment [2] was “inactive” in each case.

For the compound `CCCCC(CC)COC(C)=O` (stereo not given), the Potency entry in experiment [1] and in experiment [2] was “inactive” throughout.

In the case of `O=C1OC(=O)c2ccccc21`, the Potency entry in experiment [1] and in experiment [2] was “inactive” throughout.

Regarding `CCC(CO)(CO)[N+](=O)[O-]`, the Potency entry in experiment [1] and in experiment [2] was “inactive” throughout.

Take `CCCCNCC`: the Potency entry in experiment [1] and in experiment [2] was “inactive” in each case.

In the case of `CCOc1ccc(NC(C)=O)cc1`, the Potency result in experiment [1] and in experiment [2] was “inactive” in each case.

Consider `COc1ccc(C(C)=O)cc1`, for which the Potency entry in experiment [1] and in experiment [2] was “inactive” each time.

Take `CC(C)C1OCCN1CCOC(=O)NCCCCCCNC(=O)OCCN1CCOC1C(C)C` (stereo not given): the Potency entry in experiment [1] and in experiment [2] was “inactive” throughout.

For the compound `C=C(C)C(=O)OCCOP(=O)(O)OCCOC(=O)C(=C)C`, the Potency entry in experiment [1] and in experiment [2] was “inactive” each time.
